Screening data deposited in PubChem by National Center for Advancing Translational Sciences (NCATS).
HP1b binding inh: HP1-beta chromodomain-methylated histone interaction inhibition; AlphaScreen HP1-beta / biotin-H3K9me3 peptide binding; P83916; AID 540317; actives 0.56% (n = 390,000); Potency, µM (titrated, usually from 114 µM), without a hit: at the highest dose activity change, negative = inhibition, usual class: inhibitors; note: potency is the fitted concentration of half-maximal effect; nearly all actives have a fitted effect of over 70% in size
Target sequence (P83916 whole entry, looked up): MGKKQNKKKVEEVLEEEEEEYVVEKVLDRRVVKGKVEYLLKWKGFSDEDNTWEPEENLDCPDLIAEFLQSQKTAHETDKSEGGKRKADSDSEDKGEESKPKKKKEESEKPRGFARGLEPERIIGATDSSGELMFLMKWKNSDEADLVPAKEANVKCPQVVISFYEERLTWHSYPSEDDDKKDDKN
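HP1-beta protein (50 nM final) preincubated 30 min at room temperature with biotinylated H3(1-18)K9me3 peptide (50 nM) in PBS pH 7.4, 0.01% Tween-20, then compound added for 30 min. AlphaScreen streptavidin donor/nickel chelate acceptor beads (10 ug/mL final), 30 min dark, luminescence read.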
JMJD2A Tudor: blocks the human JMJD2A Tudor domain. actives 4.4% (n = 390,000). Potency, µM (titrated, usually from 114 µM), without a hit: at the highest dose activity change, negative = inhibition, actives largely listed as inhibitors. AlphaScreen JMJD2A-Tudor / H3K4me3 peptide binding. AID 504339. O75164; note: potency is the fitted concentration of half-maximal effect; % is set by controls: 0 for no effect and ±100 for the full control effect; nearly all actives have a fitted effect of over 50% in size
PI5P4Ka inh: blocks human PI5P4K alpha kinase activity | P48426 | PI5P4Kalpha enzyme, ADP-Glo luminescence, 60 min; hits give low values | max response, % | actives 1.2% (n = 330,000); active = max response of -50% or lower; inconclusive = between -30% and -50%; inactive = -30% or higher; note: value at the top dose of about 77 µM; % is set by controls: 0 for no effect and ±100 for the full control effect
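ADP-Glo luminescence end-point read after a 60 min room-temperature kinase reaction of PI5P4Kalpha plus substrate, initiated with ATP at 5 microM final. Buffer: 0.038 M HEPES pH 7.4, EGTA, 0.1% CHAPS, 5% DMSO.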
G9a block: G9a (human) methyltransferase inhibition; G9a H3K9 monomethylation, AlphaScreen, 2 h; actives 8.8% (n = 350,000); Potency, µM (doses to about 102 µM), without a hit: at the highest dose activity, negative = inhibition, actives largely listed as inhibitors; Q96KQ7; note: potency is the fitted concentration of half-maximal effect; % is set by controls: 0 for no effect and ±100 for the full control effect; nearly all actives have a fitted effect of over 75% in size
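Quantitative HTS format: methyltransferase activity on a biotin-tagged H3K9 peptide is measured by AlphaScreen, using a rabbit anti-monomethyl-H3K9 antibody with streptavidin donor and anti-IgG acceptor beads. Final levels are 20 nM enzyme, 500 nM peptide, 20 uM SAM; 2 h RT.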
PLK1 PBD inh: inhibitors of human PLK1 polo-box domain binding | actives 2.8% (n = 360,000) | Potency, µM, without a hit: max response, negative = inhibition, actives largely listed as inhibitors | P53350 | Plk1 PBD binding of FITC phosphopeptide, fluorescence polarization | AID 720504; note: potency is the fitted concentration of half-maximal effect; series mostly up to about 57 µM; % is set by controls: 0 for no effect and ±100 for the full control effect; nearly all actives have a fitted effect of over 65% in size
Target sequence (P53350 whole entry, looked up, the tested form may be a part): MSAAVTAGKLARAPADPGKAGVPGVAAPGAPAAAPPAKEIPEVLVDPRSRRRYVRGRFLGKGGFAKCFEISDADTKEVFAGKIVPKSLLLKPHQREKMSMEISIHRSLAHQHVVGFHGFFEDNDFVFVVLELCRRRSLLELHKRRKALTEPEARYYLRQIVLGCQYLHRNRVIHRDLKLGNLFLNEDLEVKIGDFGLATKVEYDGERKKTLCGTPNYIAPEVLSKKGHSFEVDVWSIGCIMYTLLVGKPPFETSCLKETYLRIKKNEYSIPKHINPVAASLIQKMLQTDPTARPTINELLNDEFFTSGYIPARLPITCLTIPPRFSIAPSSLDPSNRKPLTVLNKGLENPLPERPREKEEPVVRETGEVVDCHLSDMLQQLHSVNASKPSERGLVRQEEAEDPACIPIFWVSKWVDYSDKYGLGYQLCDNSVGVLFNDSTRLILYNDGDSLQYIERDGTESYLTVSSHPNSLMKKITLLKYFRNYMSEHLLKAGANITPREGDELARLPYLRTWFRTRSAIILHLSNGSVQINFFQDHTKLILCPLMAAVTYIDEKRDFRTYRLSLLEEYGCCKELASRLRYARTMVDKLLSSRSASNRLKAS
BAZ2B block: inhibitors of human BAZ2B bromodomain; Q9UIF8; AlphaScreen BAZ2B-H3K14Ac peptide displacement; Potency, µM (highest dose often 114 µM), for inactives: at the highest dose activity change, negative = inhibition, actives largely listed as inhibitors; actives 4.4% (n = 360,000); note: potency is the fitted concentration of half-maximal effect; % is set by controls: 0 for no effect and ±100 for the full control effect; nearly all actives have a fitted effect of over 60% in size
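AlphaScreen displacement of biotin-H3(5-23)K14Ac peptide (50 nM final) from BAZ2B (50 nM final) in PBS pH 7.4, 0.01% Tween-20; complex preformed 30 min RT, then compounds (top 110 uM) 30 min RT, beads 20 min dark.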
* hit, by the source's call; ? = inconclusive; . = no result given; [ ] = another dose, or the depositor's remark. The list is not random: actives were taken first. Their share in the collection is about 12%. Unless noted, calls come from the whole dose curve; as a rule, active = well fitted curve in the direction sought with a large enough effect; inconclusive = small, poorly fitted or top-dose-only effect, or another doubt; inactive = no such curve, though single readings can be large; an effect the other way counts as inactive or inconclusive.

SMILES | HP1b binding inh | JMJD2A Tudor | PI5P4Ka inh | G9a block | PLK1 PBD inh | BAZ2B block
ClC1(Cl)CC1CSc1nnc(-c2ccncc2)o1 (configuration not stated) | 88.9% | 2.7% | 4.2 | ? | -3.3% | 1.8%
O=C(N/N=C/C=C/c1ccc([N+](=O)[O-])cc1)c1cccs1 | 25.1% | -29.7% | 0.0 | 39.8µM* | -0.2% | 50.1µM*
Cn1cccc1/C=N/NC(=O)c1ccncc1 | 3.6% | -13.5% | 9.6 | 3.6% | 0.0% | -22.2%
CC(=O)c1ccc(-n2c(-c3cc(-c4ccsc4)n[nH]3)n[nH]c2=S)cc1 | 9.5% | ? | ? | 1.12µM* | -24.8% | -34.7%
COC(=O)c1ccc2nc(-c3ccc(F)cc3)c(Cc3ccc(OC)cc3C)n2c1 | . | . | 5.9 | . | -2.0% | .
Cc1ccc(C)c(N2CCN(CCCNC(=O)Cn3c(=O)c4cccn4c4cccnc43)CC2)c1 | 34.8% | -25.7% | 1.8 | -11.8% | -7.3% | -20.9%[57.1 µM]
N#Cc1cccc(C(=O)C(=O)N2CCC(Cc3ccccc3)CC2)c1 | . | . | -2.4 | . | 0.7% | .
COc1ccc(/C=N/Nc2nc3ccccc3o2)cc1O | 19.5% | -22.1% | -8.6 | 39.8µM* | -5.3% | -2.5%
CCOc1ccc(CCNS(=O)(=O)c2cc(Br)cc3c2N(C(C)=O)CC3)cc1OCC | 6.7% | -24.7% | . | -42.5%[59 µM] | . | -0.1%
COc1cc(/C=N/NC(=O)Nc2ccccc2)ccc1OC(C)=O | 21.1% | 10.8% | -2.5 | 7.4%[59 µM] | -0.5% | 8.6%
COc1ccc(OCC(=O)N2CCN(C(=O)c3ccccc3)CC2)cc1 | 17.7% | -29.0% | -4.7 | 13.6%[12.7 µM] | 0.3% | 14.3%
COc1ccc2[nH]c3c(=O)n(CCCC(=O)NC4CCCCC4C)c(=S)[nH]c3c2c1 (configuration not stated) | -13.0%[57 µM] | -28.8% | -17.1 | . | 29.9µM* | ?
CCN(CC)c1ccc(NC(=O)CN2CCN(S(=O)(=O)c3ccc(C(C)C)cc3)CC2)cc1 | ? | 14.1µM* | . | ? | . | 7.94µM*
Cc1cc2c(c(C)c1CCO)C(=O)[C@H](C)C2 | -1.9% | -21.8% | -6.8 | . | -7.1% | .
Cc1cc(C)nc(SCC(=O)NNS(=O)(=O)c2ccc(C#N)cc2)n1 | ? | 44.7µM* | ? | 7.94µM* | ? | 56.2µM*
COCCNC(=O)c1cnc2sc(N3CCC(C)CC3)nn2c1=O | 13.2% | 2.6% | . | 0.5%[59 µM] | . | 0.2%
Cc1ccc(C(=O)Nc2ccccc2C(=O)N2CC(C)OC(C)C2)cc1 (configuration not stated) | . | . | 0.6 | . | 2.5% | .
Cc1cc(SCc2ccc(Br)cc2)nc(=O)[nH]1 | 38.5% | -14.9% | -3.9 | -0.5%[59 µM] | -10.3% | -3.0%
COc1ccccc1-c1cc(C(F)(F)F)n2ncc(C(=O)N3CCc4ccccc4C3)c2n1 | 63.4% | 11.8% | 2.0 | 10.5% | -1.5% | 0.1%
Cc1sc2nc(-c3cccnc3)[nH]c(=O)c2c1-c1ccccc1 | -11.8% | -17.2% | -12.8 | 11.2µM* | 11.9µM* | .
Cc1cc(NC(=O)CSc2nccn2-c2cccc(F)c2)no1 | 6.3% | -11.8% | 19.5 | . | -3.7% | .
Cc1ccnc(SCC(=O)c2cccs2)n1 | 35.3% | -8.3% | -0.1 | 35.5µM* | -19.2% | -4.4%
c1ccc(-c2nn3c(Cn4cnc5ccccc54)nnc3s2)cc1 | ? | -31.8% | . | 1.26µM* | 7.52µM* | -28.3%
CC1(C)OC(=O)C2(Cc3ccccc3N3CCC(c4ccccc4)CC32)C(=O)O1 (configuration not stated) | -0.5%[57 µM] | -9.2%[57.1 µM] | . | . | . | .
CCC(Oc1ccccc1)C(=O)NC1CCCCCC1 (configuration not stated) | 61.1% | -5.4% | 1.1 | 4.4% | -14.0% | 6.6%
SMILES | HP1b binding inh | JMJD2A Tudor | PI5P4Ka inh | G9a block | PLK1 PBD inh | BAZ2B block
Cc1ccc(C(=O)Nc2cccc([N+](=O)[O-])c2)cc1S(=O)(=O)Nc1ccc(NC(=O)c2ccccc2)cc1 | 13.1% | -8.1% | -12.9 | ? | 4.1% | -36.4%
Cc1cccc(NC(=O)C2CCN(S(=O)(=O)c3ccc4c(c3)NC(=O)CO4)CC2)c1 | 29.0% | -4.8% | -6.6 | 5.1%[59 µM] | -1.4% | -14.0%
Cc1n[nH]c(=O)c2c(NC(=O)COC(=O)COc3cccc(Br)c3)oc(C)c12 | 54.8% | -12.8% | -4.5 | 17.8µM* | -28.5% | 0.5%
O=C(CSc1nc2ccccc2[nH]1)N=Nc1c(O)[nH]c2ccccc12 | 2.6% | -27.9% | -25.0 | 44.7µM* | ? | -29.7%
CCN(C(=O)c1cn(C)c(=O)c2ccccc12)c1cccc(C)c1 | 33.9% | -14.3% | . | -17.1%[59 µM] | . | -8.0%
CCCOc1ccc(Br)cc1CSC(=N)N | 21.8% | -30.6% | 1.4 | 6.0%[59 µM] | 29.9µM* | 6.8%
O=C(NC1CCN(Cc2ccccc2)CC1)c1cccc(Br)c1 | 13.4% | -17.3% | 3.8 | -5.8% | 5.3% | 10.0%
Cc1ccc(S(=O)(=O)N(C)C[C@@H]2OCc3cnnn3CCCC(=O)N([C@@H](C)CO)C[C@@H]2C)cc1 | . | . | -4.1 | . | -25.2% | .
O=C(CN1CSCC1=O)N1CCN(S(=O)(=O)c2cc(C(F)(F)F)ccc2Cl)CC1 | 13.3% | -13.1% | 0.5 | 9.0% | -4.3% | -3.4%
Cc1cc(C)c(OCCOCCN(C)C)c(Br)c1 | ? | 25.1µM* | 3.5 | 10µM* | -1.8% | ?
CC(Sc1cn(CCNC(=O)c2ccccc2F)c2ccccc12)c1ccccc1 (configuration not stated) | 25.8% | -9.0% | . | 24.0%[59 µM] | . | -13.7%
O=C(C=C1SCCS1)/C=C/c1ccco1 | ? | 44.7µM* | -56.8* | 39.8µM* | ? | 50.1µM*
Cc1cc(Cl)ccc1NC(=O)CCCn1nc(C)c2c(C)n(-c3ccccc3)nc2c1=O | 42.7% | -0.7% | . | 1.1%[59 µM] | . | -16.1%
CC1(C)Cc2nc3sc(C(=O)NCCO)c(N)c3cc2CO1 | 17.7% | -22.1% | . | 11.2µM* | -5.1% | 11.3%
COc1cc(Cl)c(NS(=O)(=O)c2ccc(-c3coc(C)n3)cc2)c(OC)c1 | 20.0%[57 µM] | -14.2% | . | 3.0%[59 µM] | . | 0.6%
Clc1ccccc1OCCCCN1CCNCC1 | ? | 3.16µM* | 1.2 | . | -13.2% | 28.2µM*
O=C(NCc1ccccc1)C1(C(F)(F)F)C/C(=C/Cc2ccccc2)CCCO1 (configuration not stated) | 7.9% | -18.6% | . | . | . | .
O=C(CSc1nnc(-c2ccco2)n1-c1ccccc1)N1CCN(C(=O)c2ccco2)CC1 | -14.4% | -31.3%[11.4 µM] | -24.9 | -4.5%[12.7 µM] | 9.47µM* | -3.5%
O=[N+]([O-])c1cccnc1N1CCN(c2ccccc2F)CC1 | ? | 50.1µM* | 1.4 | ? | -4.0% | ?
OC(CN1CCN(c2ccccn2)CC1)Cn1c2ccc(Cl)cc2c2cc(Cl)ccc21 (configuration not stated) | 21.6% | -16.0%[11.4 µM] | 13.5 | -4.4%[59 µM] | -10.9% | -34.9%
